According to ChEMBL document CHEMBL1157539, “Thousands of chemical starting points for antimalarial lead identification” (Nature, 2010):
Values joined by “and” are separate entries in the source; they are usually repeats but may differ in a detail not shown here. Equal values may be shown once.

Columns and labels:
Assay type in all cases: functional
Plasmodium falciparum [1] = experiment: GSK_TCMDC: Inhibition of Plasmodium falciparum 3D7 in whole red blood cells, using parasite LDH activity as an index of growth. Test compounds present at 2uM
Plasmodium falciparum [2] = experiment: GSK_TCMDC: Inhibition of Plasmodium falciparum Dd2 in whole red blood cells, using parasite LDH activity as an index of growth. Test compounds present at 2uM
HepG2 = experiment: GSK_TCMDC: Percent inhibition of human HepG2 cell line. Test compounds present at 10uM.

## O=C1c2ccccc2CCC1CCN1CC=C(c2c[nH]c3ccccc23)CC1 (configuration not stated)
Plasmodium falciparum [1]
  Inhibition: 89%
Plasmodium falciparum [2]
  Inhibition: 83%
HepG2
  Inhibition: 5%

## S=C(Nc1ccc2c(c1)OCCO2)NC1CCC(CN2CCC(c3c[nH]c4ccccc34)CC2)CC1 (configuration not stated)
Plasmodium falciparum [1]
  Inhibition: 96% and 92%
Plasmodium falciparum [2]
  Inhibition: 1% and 7%
HepG2
  Inhibition: 31% and 32%

## CC(Cc1ccc(NC(=O)CCCc2ccccc2)cc1)NCCc1cccc(Cl)c1.Cl (configuration not stated)
Plasmodium falciparum [1]
  Inhibition: 94%
Plasmodium falciparum [2]
  Inhibition: 3%
HepG2
  Inhibition: 12%

## Cc1cc(C(=O)NC2CCN(CC3(c4ccc(Cl)cc4)CCC3)CC2)on1
Plasmodium falciparum [1]
  Inhibition: 98%
Plasmodium falciparum [2]
  Inhibition: 95%
HepG2
  Inhibition: 5%

## CCCCCCCc1cc(=O)c2ccccc2[nH]1
Plasmodium falciparum [1]
  Inhibition: 96%
Plasmodium falciparum [2]
  Inhibition: 94%
HepG2
  Inhibition: 5%

## NC(=O)CN1CC=C(c2c[nH]c3ccc(Br)cc23)CC1
Plasmodium falciparum [1]
  Inhibition: 83%
Plasmodium falciparum [2]
  Inhibition: 0%
HepG2
  Inhibition: 30%

## COc1ccc(CC(C)NCC(O)c2ccc(Cl)c(Cl)c2)cc1 (configuration not stated)
Plasmodium falciparum [1]
  Inhibition: 98%
Plasmodium falciparum [2]
  Inhibition: 96%
HepG2
  Inhibition: 0%

## CC(C)CNCc1cccc(-c2ccc(CN(C(=O)Nc3ccccc3)C3CCN(Cc4ccccc4)CC3)cc2)c1.O=C(O)C(F)(F)F
Plasmodium falciparum [1]
  Inhibition: 100%
Plasmodium falciparum [2]
  Inhibition: 61%
HepG2
  Inhibition: 41%

## CCCN(CC(=O)NCCc1ccccc1)c1ccc(C#N)c2ccccc12.O=C(O)C(F)(F)F
Plasmodium falciparum [1]
  Inhibition: 92%
Plasmodium falciparum [2]
  Inhibition: 39%
HepG2
  Inhibition: 8%

## Cc1[nH]c2ccccc2c1C1=CCN(CCCCC23CCCc4cccc(c42)NC3=O)CC1 (configuration not stated)
Plasmodium falciparum [1]
  Inhibition: 95%
Plasmodium falciparum [2]
  Inhibition: 91%
HepG2
  Inhibition: 9%

## Cn1nc(C(F)(F)F)cc1-c1ccc(C(=O)NC2CCC(CN3CCC(c4c[nH]c5ccccc45)CC3)CC2)s1 (configuration not stated)
Plasmodium falciparum [1]
  Inhibition: 100%
Plasmodium falciparum [2]
  Inhibition: 97%
HepG2
  Inhibition: 45%

## O=C(O)C(F)(F)F.OC1(CNCc2ccccc2)CCN(CCc2c[nH]c3ccc(F)cc23)CC1
Plasmodium falciparum [1]
  Inhibition: 100%
Plasmodium falciparum [2]
  Inhibition: 4%
HepG2
  Inhibition: 39%

## O=C(/C=C/c1ccc(Cl)c(Cl)c1)N1CCC(CN2CCC(c3c[nH]c4ccc(O)cc34)CC2)CC1
Plasmodium falciparum [1]
  Inhibition: 100%
Plasmodium falciparum [2]
  Inhibition: 100%
HepG2
  Inhibition: 44%

## O=C(CCCCCc1ccccc1)NC1CCC(CN2CCC(c3c[nH]c4ccccc34)CC2)CC1 (configuration not stated)
Plasmodium falciparum [1]
  Inhibition: 86%
Plasmodium falciparum [2]
  Inhibition: 5%
HepG2
  Inhibition: 34%

## O=C1Nc2cccc3c2C1(CCCCCN1CC=C(c2c[nH]c4ccccc24)CC1)CCC3 (configuration not stated)
Plasmodium falciparum [1]
  Inhibition: 94%
Plasmodium falciparum [2]
  Inhibition: 89%
HepG2
  Inhibition: 2%

## O=C(c1cc(C(=O)NCc2ccc(Cl)cc2)c(=O)n(Cc2ccc(Cl)cc2)c1)c1cc(F)ccc1O
Plasmodium falciparum [1]
  Inhibition: 93%
Plasmodium falciparum [2]
  Inhibition: 2%
HepG2
  Inhibition: 7%

## Cc1c2ccncc2c(C)c2c1[nH]c1ccccc12 [ELLIPTECINE]
Plasmodium falciparum [1]
  Inhibition: 95%
Plasmodium falciparum [2]
  Inhibition: 97%
HepG2
  Inhibition: 38%

## Cc1c(C)c2c(c(C)c1O)CC[C@@](C)(C(=O)N1CCC(CN3CCC(c4c[nH]c5ccccc45)CC3)CC1)O2
Plasmodium falciparum [1]
  Inhibition: 98%
Plasmodium falciparum [2]
  Inhibition: 90%
HepG2
  Inhibition: 21%

## CCCCCCc1cc(O)c2c3c(c(=O)oc2c1)CCN(C)C3
Plasmodium falciparum [1]
  Inhibition: 99%
Plasmodium falciparum [2]
  Inhibition: 66%
HepG2
  Inhibition: 0%

## CCC1(C)CC(CCNCc2ccccc2O)(c2ccc(F)cc2)CCO1 (configuration not stated)
Plasmodium falciparum [1]
  Inhibition: 98%
Plasmodium falciparum [2]
  Inhibition: 32%
HepG2
  Inhibition: 20%

## Cn1nc(-c2ccc(S(=O)(=O)NC3CCC(CN4CCC(c5c[nH]c6ccccc56)CC4)CC3)s2)cc1C(F)(F)F (configuration not stated)
Plasmodium falciparum [1]
  Inhibition: 96% and 98%
Plasmodium falciparum [2]
  Inhibition: 24% and 29%
HepG2
  Inhibition: 35% and 38%

## CCCCCc1cc(O)c2c(c1)OC(C)(C)CC2C1=CCN(Cc2ccccc2)CC1 (configuration not stated)
Plasmodium falciparum [1]
  Inhibition: 99%
Plasmodium falciparum [2]
  Inhibition: 79%
HepG2
  Inhibition: 15%

## CC(=O)C1(c2ccccc2)CCN(CCC2(c3ccc(Cl)c(Cl)c3)CN(C(=O)c3cccc(Cl)c3)CCO2)CC1 (configuration not stated)
Plasmodium falciparum [1]
  Inhibition: 90%
Plasmodium falciparum [2]
  Inhibition: 61%
HepG2
  Inhibition: 37%

## S=C(NCC1CCCCC1)NC1CCC(CN2CCC(c3c[nH]c4ccccc34)CC2)CC1 (configuration not stated)
Plasmodium falciparum [1]
  Inhibition: 88%
Plasmodium falciparum [2]
  Inhibition: 10%
HepG2
  Inhibition: 29%

## N#Cc1ccc(N(CCCO)Cc2ccccc2C(F)(F)F)cc1C(F)(F)F
Plasmodium falciparum [1]
  Inhibition: 91%
Plasmodium falciparum [2]
  Inhibition: 23%
HepG2
  Inhibition: 7%

## Cl.NCC(=O)c1cc2c(cc1N)OCCO2
Plasmodium falciparum [1]
  Inhibition: 89%
Plasmodium falciparum [2]
  Inhibition: 42%
HepG2
  Inhibition: 64%

## CCCCCc1cc(O)c2c3c(c(=O)oc2c1)CN(C)CC3
Plasmodium falciparum [1]
  Inhibition: 100%
Plasmodium falciparum [2]
  Inhibition: 99%
HepG2
  Inhibition: 4%

## CC(Cc1ccc(NC(=O)[C@H](C)NCCc2cccc(Cl)c2)cc1)NCCc1cccc(Cl)c1.Cl (some centres not stated)
Plasmodium falciparum [1]
  Inhibition: 100%
Plasmodium falciparum [2]
  Inhibition: 54%
HepG2
  Inhibition: 99%

## C[C@@H](CC1CCCCC1)NCc1ccccc1O
Plasmodium falciparum [1]
  Inhibition: 98%
Plasmodium falciparum [2]
  Inhibition: 67%
HepG2
  Inhibition: 9%
